Screening data from PubChem.
mHTT CaM bind = mHTT-calmodulin interaction abrogation. P42858. AlphaScreen His-mHTT/GST-CaM binding, luminescence. inhibition, % at 15 µM. actives 3.6% (n = 190,000). AID 1671202;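 further: 0% = both proteins with DMSO and 100% = one protein alone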
Pf apPOL block = Pf-apPOL DNA polymerase inhibition | Recombinant Pf-apPOL, molecular beacon fluorescence, 1.5 h | inhibition, % at 10 µM | actives 0.25% (n = 210,000)
Active calls of the source: *; i = inactive; . = no result shown; + = active, no number; ! = not active in a repeat. A selection: hits, their analogues and other compounds. The true share with any hit is near 3.5%. No stated cut-off is given here; in the data, active means inhibition above about 50%; inactive means the rest.

SMILES	mHTT CaM bind	Pf apPOL block
O=C(NCCc1c[nH]c2ccccc12)c1cc2n(n1)C(C(F)(F)F)CC(c1ccco1)N2 (stereo not drawn)	62*	-2
N#Cc1c(NC(=O)c2cc3ncc(Br)cn3n2)sc2c1CCCC2	-5	-1
COc1ccc2nc(SCc3cccc([N+](=O)[O-])c3)nc(C)c2c1	-3	11
Cc1c(Cl)cccc1Nc1nc(-c2ccccn2)cs1	100*	1
Cc1cccc(N2COc3ccc(Br)cc3C2)c1	99*	-3
CCN1C(=O)C2(SCCN2C(=O)C2CCCC2)c2cc(F)ccc21 (stereo not drawn)	55*	1
CC(=O)Nc1nc2ccccc2n1CCN(C)C	-1	0
Cn1c(=O)c2c(nc3n(CCc4ccccc4)c(-c4ccc(Cl)cc4)cn23)n(C)c1=O	16	4
CC1=CC(C)(C)Nc2cc(C(C)(C)C)c(O)cc21	95*	-4
COc1cc(/C=C2\C(=O)ON=C2C)ccc1OCc1ccccc1F	41	-4
CC1(C)CC(=O)C2=C(C1)Nc1nc(-c3ccccc3)nn1C2c1ccccc1 (stereo not drawn)	43	-2
COc1ccc(NCC2CCCCC2)cc1	73*	0
CN(C)c1ccc(/C=C/C=C2/SC(=Nc3ccccc3)NC2=O)cc1	43	0
CCCNC(=O)C1CC(=O)N(CCc2c[nH]c3ccc(Cl)cc23)C1 (stereo not drawn)	28	0
CC(C)(C)n1ncc2c(=O)n(NC(=O)c3c(F)cccc3F)cnc21	5	-8
Cc1ccc(NC(=O)Cn2cc3c(n2)CCC(C)C3)c(C)c1 (stereo not drawn)	-9	-3
Cc1ccc2c(c1)c1c(n2CC(O)CNCc2ccco2)CCCC1 (stereo not drawn)	55*	0
Cc1ccc(C)c(N2CCN(C(=O)CCC(=O)N3CCCn4nc(C)cc43)CC2)c1	46	1
CCCC1c2cccn2CCN1C(=O)Nc1ccc(C)c(Cl)c1 (stereo not drawn)	80*	-7
CN(C)c1ccc(/C=N/NC(=S)N/N=C/c2ccc(N(C)C)cc2)cc1	+	.
C=CCc1c(C)nc2nc(SCC(=O)Nc3cccc(Cl)c3)nn2c1C	31	-7
C(=C\c1ccccc1)/C1=Nc2ccccc2NC(c2ccccc2)C1 (stereo not drawn)	81*	-5
c1ccc2[nH]c(SCCSc3nc4ccccc4[nH]3)nc2c1	14	1
Nc1nn2c(O)c(N)c(=O)[nH]c2c1[N+](=O)[O-]	-3	.
CCCOc1ccc(C2Nc3ccc4ncccc4c3C3=C2C(=O)CC(C)(C)C3)cc1 (stereo not drawn)	38	2
SMILES	mHTT CaM bind	Pf apPOL block
O=C(CCc1csc(NC(=O)c2ccc(F)cc2)n1)Nc1nc(-c2ccco2)cs1	58*	10
COc1cc2c(cc1/C=C1\NC(=O)N(Cc3ccc(F)cc3)C1=O)OCO2	-4	-9
CCCN(CCO)Cc1ccc([N+](=O)[O-])cc1	-2	-3
Cc1ccc(C2CN(S(=O)(=O)c3cccc(Cl)c3)CCN2C)cc1 (stereo not drawn)	1	0
COc1ccc(S(=O)(=O)NCc2ccc(CNS(=O)(=O)c3ccc(OC)cc3)cc2)cc1	59*	-2
CCN1CC=C2C(C#N)=C(N)C(C#N)(C#N)C(c3ccccc3F)C2C1 (stereo not drawn)	6	-4
Cc1cc(C(=O)Nc2ccc(Br)c3cccnc23)ccc1[N+](=O)[O-]	1	-17
CCn1ncc(C(=O)Nc2ccc(S(=O)(=O)Nc3ncccn3)cc2)c1C	3	-17
CCOc1nccnc1N1CCC(NC(=O)c2ccoc2)C1 (stereo not drawn)	9	-2
O=c1c2ccccc2nc(SCc2ccccc2)n1C1CCCC1	-4	0
O=C(Nc1ccc2nsnc2c1)NC1CC1	0	-3
Cn1nc(C(=O)NCc2ccc(Cl)cc2)c2c1CCN(C(=O)c1ccc(F)cc1)C2	-10	4
O=C(Cc1c[nH]c2ccccc12)N(CC1CCCO1)C1(C(=O)NC2CCCCC2)CCCCC1 (stereo not drawn)	87*	-1
Cc1ccc(NC(NC(=O)c2cccs2)C(=O)c2ccccc2)cc1 (stereo not drawn)	38	-3
Oc1ccccc1C=NNc1nc2c(Cl)cc(Cl)cc2s1	.	0
CC(C)Cn1c(=O)c2c(ncn2Cc2ccc(F)cc2)n(-c2ccccc2)c1=O	7	2
